# High-throughput results (PubChem)
# HttQ103 aggreg – reduces HttQ103-GFP aggregates in PC12 cells; PC12 HttQ103-GFP aggregates, Acumen cytometry, 40 h; Potency, µM (top dose mostly 46.1 µM), inactives show at the highest dose activity change, negative = inhibition, most hits filed as inhibitors; actives 1.1% (n = 220,000); active means well fitted curve in the direction sought with a large enough effect; inconclusive means small, poorly fitted or top-dose-only effect, or another doubt; inactive means no such curve, though single readings can be large; an effect the other way counts as inactive or inconclusive; further: potency means the concentration at half of the fitted maximal effect; on the % scale 0 is the no-effect control and ±100 the full control effect; nearly all actives have a fitted effect of over 60% in size
#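 Aggregate formation scored by laser-scanning cytometer (488 excitation, 500–530 emission) in lysed PC12 cells expressing Q103-GFP after 100 nM tebufenozide induction; library tested in dose series, with ATPLite reagent added in the multiplex.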
# ALDH1A1 block – blocks purified human ALDH1A1 activity | P00352 | Potency, µM (top dose mostly 75.3 µM), inactives show at the highest dose activity, negative = inhibition, most hits filed as inhibitors | Purified ALDH1A1, NADH fluorescence, propionaldehyde substrate | AID 1030 | actives 7.3% (n = 220,000);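 further: potency means the concentration at half of the fitted maximal effect; plate controls were no enzyme wells and a reference inhibitor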
# PNC inhibitor – perinucleolar compartment assembly inhibition | PC3M PTB-GFP, PNC prevalence imaging, 16 h; stronger effect = lower value | activity change (PNC), negative = inhibition, % at 10 µM | actives 3.1% (n = 140,000) | AID 2417;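 active means readout at or below -70, meaning at least 70% loss of cells showing the perinucleolar compartment, a nuclear body marking cancer cells; inconclusive means readout between -30 and a set limit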;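 further: plate controls were DMSO wells for no effect and camptothecin positive control wells for full effect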
#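 Read-out is percentage of cells bearing a perinucleolar compartment, from automated 20x imaging of fixed, Hoechst-stained PC3M PTB-GFP cells. Cells were seeded 4 h, then exposed 16 h to compound (23 nl of library stock) in duplicate plates.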
# HPGD block – HPGD (human) dehydrogenase inhibition | P15428 | purified HPGD, NADH fluorescence kinetic, PGE2 substrate | Potency, µM, without a hit: at the highest dose activity change, negative = inhibition, most hits filed as inhibitors | actives 4.3% (n = 150,000) | AID 894; further: potency means the concentration at half of the fitted maximal effect; on the % scale 0 is the no-effect control and ±100 the full control effect
# Target sequence (P15428 whole entry, looked up): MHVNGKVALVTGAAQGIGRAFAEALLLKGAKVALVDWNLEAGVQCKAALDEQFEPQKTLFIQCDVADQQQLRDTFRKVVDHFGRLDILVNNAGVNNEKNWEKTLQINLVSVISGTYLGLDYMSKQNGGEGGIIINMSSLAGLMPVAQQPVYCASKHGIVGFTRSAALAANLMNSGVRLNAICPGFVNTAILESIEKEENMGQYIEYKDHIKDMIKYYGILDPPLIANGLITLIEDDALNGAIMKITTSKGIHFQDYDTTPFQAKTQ
#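 NADH formation kinetics: reaction with 30 uM PGE2 and 1 mM NAD+ (final), 20 nM enzyme, Tris-HCl pH 8 with Tween 20, after 15 min compound preincubation at room temperature. Fluorescence change, last versus first of five reads.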
# RGS12 GoLoco inh – inhibitors of human Gai1-RGS12 GoLoco interaction (red fluorophore). P63096. Gai1:RGS12 GoLoco peptide FP, rhodamine, 10 min. Potency, µM (doses to about 61.6 µM), for the others: top-dose activity, negative = inhibition, usual class: inhibitors. actives 0.44% (n = 230,000). AID 880; active means well fitted inhibition curve with a large enough effect, not every such curve was filed as active; inactive means no such curve, though single readings can be large or run the other way; further: potency means the concentration at half of the fitted maximal effect; on the % scale 0 is the no-effect control and ±100 the full control effect; nearly all actives have a fitted effect of over 30% in size
# Target sequence (P63096 whole entry, looked up): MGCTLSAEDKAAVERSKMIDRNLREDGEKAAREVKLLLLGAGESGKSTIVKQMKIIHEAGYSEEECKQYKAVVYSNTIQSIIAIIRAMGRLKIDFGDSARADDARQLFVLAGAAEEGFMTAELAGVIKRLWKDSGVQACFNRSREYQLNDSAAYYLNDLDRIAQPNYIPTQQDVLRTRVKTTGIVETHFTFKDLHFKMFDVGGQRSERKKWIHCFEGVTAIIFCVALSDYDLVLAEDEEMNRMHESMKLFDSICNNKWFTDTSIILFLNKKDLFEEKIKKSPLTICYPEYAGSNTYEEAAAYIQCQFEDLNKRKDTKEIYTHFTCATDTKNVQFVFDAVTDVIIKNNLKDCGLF
# HTT ATP protect – protects HTT-Q103 PC12 cells, measured by ATP. PC12 HTT-Q103 induced, cytoprotection, ATP luminescence, 40 h. AID 1471. Potency, µM (doses to about 56.4 µM), for the others: cytoprotection (ATP increase), hits mostly activators. actives 0.14% (n = 230,000); active means well fitted curve in the direction sought with a large enough effect; inconclusive means small, poorly fitted or top-dose-only effect, or another doubt; inactive means no such curve, though single readings can be large; an effect the other way counts as inactive or inconclusive; further: potency means the concentration at half of the fitted maximal effect; % of control where 0% means no effect; nearly all actives have a fitted effect of over 45% in size
#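 Huntington model: PC12 line, ecdysone-inducible HTTQ103 exon1–GFP, tebufenozide 100 nM. Test articles in a dose series. Endpoint luminescence from cellular ATP.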
# The depositor's hits bear a star; ? = inconclusive; nt = no result given; [ ] = remark or other dose. A selection: hits, their analogues and other compounds. The true share with any hit is near 11%. Unless noted, the call rests on the fitted dose curve; in most records, active means well fitted inhibition curve with a large enough effect (not every such curve was filed as active); inconclusive means small, poorly fitted or top-dose-only effect, or another doubt; inactive means no such curve, though single readings can be large or run the other way.
SMILES,HttQ103 aggreg,ALDH1A1 block,PNC inhibitor,HPGD block,RGS12 GoLoco inh,HTT ATP protect
CCN(C(=O)c1ccc(C(C)(C)C)cc1)c1nnc(Cn2nnc3ccccc32)s1,6.3µM*,-4%,-26,-20%,2%,16%[10 µM]
Cc1ccn2cc(CNC(=O)c3ccc(Br)o3)nc2c1,14%,1%,-19,16µM*,2%,-7%
CN(C)Cc1ccccc1-c1cncnc1NCc1ccccc1,nt,?,nt,?,-5%,23%
COCCN(C(=O)Cn1nnc2ccccc21)C(C(=O)NC1CCCC1)c1ccc(OC)cc1OC (stereo not given),16%,-2%,-88*,1%,-8%,-16%[10 µM]
COc1ccc(C(=O)N2CCC[C@@]3(CCN(Cc4ccccc4)C3)C2)cc1,nt,?,nt,?,6%,19%
CCN(CC)[C@@H](C)C(=O)N1c2ccccc2Sc2ccccc21,nt,nt,nt,nt,nt,-3%[1.9 µM]
Cn1cccc1/C=N/n1c(-c2ccc(Cl)cc2)n[nH]c1=S,11%,11%,5,4µM*,-6%,4%[10 µM]
COc1ccc(OC)c(CNc2nc3ccccc3n2CCN2CCCCC2)c1,6%,-13%,3,-9%,12%,7%
O=C(c1ccc(COc2ccccc2Br)o1)N1CCCCCC1,-14%,16µM*,26,14µM*,-4%,-17%
COc1ccc(OC2C=CC(c3ccccc3)OC2CO)c(C(C)=O)c1 (stereo not given),nt,-3%[13.5 µM],nt,nt,nt,-5%[10 µM]
CC1(C)CC2CC(C)(CN2C(=O)c2ccc([N+](=O)[O-])cc2[N+](=O)[O-])C1 (stereo not given),14%,7%,nt,nt,-16%,-55%
Cc1ccc(S(=O)(=O)NNC(=O)c2cnn(-c3ccccc3)c2-n2cccc2)cc1,13%,0.18µM*,-18,-5%,5%,-23%
Cn1ncc(Cl)c1C(=O)Nc1ccc(Cl)cn1,-18%,3%,-100*,-17%,2%,-10%[10 µM]
CCOc1ccc(-c2csc(NNC3=NCCCCC3)n2)cc1,1%,?,nt,nt,-3%,-12%[10 µM]
O=S(=O)(c1ccccc1F)N1CCN(Cc2nc3ccccc3[nH]2)CC1,-3%,11µM*,41,-7%,-3%,12%
Cc1nnc(SC2CC(=O)N(c3ccccc3)C2=O)s1 (stereo not given),?,0.71µM*,-23,13µM*,34%,-3%[1.9 µM]
Cc1cc(C)nc(N(C#N)Cc2cccc(Cl)c2)n1,nt,-14%,nt,nt,-15%,nt
Cc1ccc(OCCCCn2cnc3ccccc32)c(C)c1,3.2µM*,?,4,-25%,-1%,-153%
CCOC(=O)c1[nH]c2ccccc2c1NC(=O)CCN1CC(C)OC(C)C1 (stereo not given),13%,-3%,25,-15%,-2%,-16%
O=C(CSc1nnnn1-c1ccccc1)Nc1ccc(Cl)cc1,23%,?,14,-9%,7%,-3%
COc1ccc(C(CC(=O)c2ccc(C)cc2)C(C#N)C#N)cc1OC (stereo not given),?,?,20,-14%,-4%,1%[10 µM]
Nc1c(C(=O)NCc2ccco2)nnn1Cc1ccccc1,10%,-3%,35,-6%,-4%,-18%
Cc1sc2ncnc(OCC(=O)Nc3ccc4c(c3)OCCO4)c2c1C,-1%,20µM*,-29,-22%,95%,-7%
Cc1ccc2[nH]c(=O)c(COC(=O)C3CCCCC3)cc2c1,2%[9.22 µM],nt,nt,nt,5%,14%[10 µM]
CC(C)CNC(=O)COC(=O)c1ccc(F)cc1Cl,10%,14%,nt,nt,6%,-22%
SMILES,HttQ103 aggreg,ALDH1A1 block,PNC inhibitor,HPGD block,RGS12 GoLoco inh,HTT ATP protect
Cc1cccn2c(=O)c(/C=N/O)c(N3CCOCC3)nc12,-9%,5%,nt,nt,-5%,-29%
CC(CCc1ccccc1)NC(=O)CN1CCN(c2ccc(O)cc2)CC1 (stereo not given),31%,8.9µM*,nt,nt,-16%,nt
CCOC(=O)c1ccc(NC(=O)Nc2ncc(Cl)cc2Cl)cc1,3%[9.22 µM],nt,nt,nt,-6%,7%[10 µM]
Cc1cc(C(=O)CSc2nnc(C3COc4ccccc4O3)n2C)c(C)n1-c1ccc(F)cc1 (stereo not given),?,?,12,28µM*,-7%,-13%[10 µM]
Nc1nc(-c2nonc2N)no1,2%,-5%,nt,nt,7%,-4%
Cc1ccc(-n2c(C)c([N+](=O)[O-])c3ccc(O)c(CN(C)C)c32)cc1,2.5µM*,?,8,-12%,-12%,-4%
CCOc1cc(CNC2CCCC2)c(Cl)cc1OCC(=O)Nc1ccccc1,-4%,-7%,nt,nt,9%,-12%
COc1ccc(Br)cc1CNc1ccc(O)cc1,?,10µM*,2,-18%,20µM*,13%[10 µM]
S=C(NCc1ccco1)Nc1ccc(Br)cc1Cl,-14%,?,nt,nt,2%,15%[10 µM]
COc1ccc2c(c1OC)C(=O)N(c1cccc(C)c1)C2=O,3%,5µM*,-1,-13%,2%,-9%
COc1cc2[nH]c(=O)n(C3CCCCC3)c(=O)c2cc1OC,?,?,25,-2%,-3%,-6%
COC(=O)C(C)(C)ONC(=O)Nc1ccccc1[N+](=O)[O-],33%,5%,nt,nt,1%,-29%
O=[N+]([O-])c1ccc(O)c(NC(=S)Nc2ccccc2)c1,9%,22µM*,-1,?,-2%,6%
CCCCCCC(=O)N1CCC(c2nc3c(nnn3Cc3ccccc3Cl)c(=O)[nH]2)CC1,?,?,?,20µM*,3%,21%[10 µM]
Brc1cc(Br)c2ncnc(N3CCCCC3)c2c1,11µM*,-10%,11,-5%,5%,-8%[0.074 µM]
N#Cc1ccccc1Oc1ccccc1C=O,25%,-10%,nt,nt,14%,26%
O=C(O)CCC(=O)Nc1ccc(C(=O)OC2CCCCC2)cc1,3%,-12%,33,-24%,1%,-21%
CN(C)C(=O)C1CCN(Cc2c[nH]c3ccccc23)CC1,nt,14%[13.5 µM],nt,0%,8%[14.2 µM],3%[10 µM]
COc1ccccc1-n1c(SCC(=O)O)nnc1-c1ccc(S(=O)(=O)N2CCCCC2)cc1,-17%,13µM*,?,?,-2%,-2%
O=C(c1ccncc1)N1CCC2(CC1)CCN(c1ccccn1)CC2,nt,?,nt,?,1%,1%
CC1CCN(C(=O)CSc2nc3cccnc3n2C)CC1,-17%,-9%,-8,-27%,7%,-35%
COc1ccccc1/C=C/C(=O)c1c2c(c(C)[nH]c1=O)CCCC2,-29%,-6%,-29,-12%,12%,?
